# TrxR1 substrate: rat thioredoxin reductase 1 substrate activity; O89049; purified TrxR1 substrate turnover, NADPH consumption readout; Potency, µM (highest dose often 114 µM), for inactives: at the top dose activity change, negative = substrate turnover; hit rate 0.01% among 390,000; also: nearly all actives have a fitted effect of over 50% in size
#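 Rat TrxR1, dispensed at 90 nM, was prereduced with 400 uM NADPH (final) for 5 min at ~22 deg C, then incubated with compound 15 min before 400 uM selenite. A first-read NADPH fluorescence drop versus no-compound background flagged substrates.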
# Sfp inh: Sfp phosphopantetheinyl transferase inhibition; Q9F4F7; Biochemical Sfp PPTase activity, qHTS; Potency, µM, inactives show largest response in the series, negative = inhibition, hits mostly inhibitors; hit rate 3.5% among 310,000; AID 1490;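 also: the enzyme is Sfp with the accession as filed and its product quenches rhodamine fluorescence; 0% = enzyme reaction without inhibitor and -100% = no enzyme wells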
#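 With Hepes-Na pH 7.6 buffer containing 10 mM MgCl2, Sfp (15 nM) modified BHQ-2-YbbR (12.5 uM) using rhodamine-CoA (5 uM). Two reads 30 minutes apart at 525/598 nm yielded each well's rate.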
# VDR inh: blocks the human vitamin D receptor | AID 504847 | Potency, µM, for the others: max response, negative = inhibition, most hits filed as inhibitors | P11473 | VDR-SRC2-3 peptide fluorescence polarization, 2 h | hit rate 0.93% among 400,000
#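 Two reagent solutions held at 4 deg C in the dark were dispensed, compounds pinned at 23 nl, and the mixture incubated 2 h at room temperature. Read-out: fluorescence polarization of VDR–SRC2-3 peptide binding.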
# KAT2A inh: GCN5L2 (KAT2A) acetyltransferase inhibition. Potency, µM (series often up to 58.9 µM), without a hit: top-dose activity change, negative = inhibition, most hits filed as inhibitors. hit rate 0.21% among 390,000. AID 504327. GCN5L2 HAT assay, ThioGlo1 CoA-SH fluorescence. Q92830
#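 Fluorescence readout, Ex340nm/Em540nm: ThioGlo1 (50uM final) reacts with free CoA thiol released as 20nM GCN5L2 acetylates H3(1-25) peptide (75uM) using acetyl-CoA (70uM). Compound and enzyme sat 15 min beforehand; 20 min room-temperature reaction.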
# TrxR1 inh: inhibitors of rat thioredoxin reductase 1. O89049. recombinant rTrxR1, NADPH fluorescence consumption, selenite substrate. Potency, µM (titrated, usually from 114 µM), for the others: top-dose activity change, negative = inhibition, most hits filed as inhibitors. hit rate 1% among 390,000; also: nearly all actives have a fitted effect of over 65% in size
#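 Rat TrxR1 (90 nM in the dispensed reagent) was pre-reduced with 400 uM NADPH for 5 min at room temperature, then incubated with compound for 15 min. After 400 uM selenite was added, NADPH fluorescence (Ex 340/Em 450 nm) was followed for 8 min.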
# GLS inhibitor: inhibitors of human glutaminase (GLS); GLS enzymatic activity, qHTS titration; O94925; hit rate 0.21% among 410,000; Potency, µM (titrated, usually from 45.5 µM), for inactives: at the top dose activity change, negative = inhibition, usual class: inhibitors; AID 624170
# Target sequence (O94925 whole entry, looked up): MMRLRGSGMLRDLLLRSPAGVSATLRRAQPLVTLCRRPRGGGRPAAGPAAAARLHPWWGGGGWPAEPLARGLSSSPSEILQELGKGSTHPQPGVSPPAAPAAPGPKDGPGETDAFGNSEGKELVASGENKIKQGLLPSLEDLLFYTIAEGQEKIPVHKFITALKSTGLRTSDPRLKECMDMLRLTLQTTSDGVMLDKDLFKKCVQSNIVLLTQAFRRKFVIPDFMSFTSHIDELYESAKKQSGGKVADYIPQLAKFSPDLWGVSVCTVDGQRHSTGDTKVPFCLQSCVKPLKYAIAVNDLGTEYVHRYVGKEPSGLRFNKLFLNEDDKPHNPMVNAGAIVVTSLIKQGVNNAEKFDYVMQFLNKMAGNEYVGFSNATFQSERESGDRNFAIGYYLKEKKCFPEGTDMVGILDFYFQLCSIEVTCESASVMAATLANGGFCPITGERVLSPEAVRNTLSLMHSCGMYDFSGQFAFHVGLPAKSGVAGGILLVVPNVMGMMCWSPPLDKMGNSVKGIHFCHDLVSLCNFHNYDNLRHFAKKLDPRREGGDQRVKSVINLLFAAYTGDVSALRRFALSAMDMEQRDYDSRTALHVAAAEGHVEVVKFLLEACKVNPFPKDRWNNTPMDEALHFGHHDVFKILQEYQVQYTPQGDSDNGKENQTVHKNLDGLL
#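 Coupled fluorescence readout: glutamate oxidase/HRP/Amplex Red detect glutamate formed by hKGA from L-glutamine (1 mM solution added). Buffer 45 mM KH2PO4 pH 8.2, 0.02% Tween-20; reads at t0 and 30 min RT.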
# Starred values were filed as active, the others as inactive; u = inconclusive; x = not tested or not shown; ! = not active in a repeat; [ ] = dose if it differs, or a comment. Shown are actives, neighbours in structure and some others; about 3.8% of the full set was active somewhere. Calls follow the shape of the dose curve; as a rule, active = well fitted curve in the direction sought with a large enough effect; inconclusive = small, poorly fitted or top-dose-only effect, or another doubt; inactive = no such curve, though single readings can be large; an effect the other way counts as inactive or inconclusive. Unless noted, % is scaled to controls: 0 for no effect and ±100 for the full control effect; potency is read from the fitted curve at half-maximal effect.
SMILES,TrxR1 substrate,Sfp inh,VDR inh,KAT2A inh,TrxR1 inh,GLS inhibitor
COCCNc1ncnc2ccc(-c3ccccc3OC)cc12,x,10%,-7%,-10%,x,x
CCOC(=O)c1nn(-c2ccc(OC)cc2)c(=O)c2c(N)scc12,3%[57.1 µM],10µM*,18µM*,u,30%[57.1 µM],1%
CC(C)c1cccc(OCCCCN(C)C)c1,-1%,79µM*,0%,-5%,7%,5%
CC(=O)CSc1ncnc2sc3c(c12)CCC3,4%,2%,-8%,-9%,-7%[57.1 µM],-1%
CN(C)CCCN=Cc1c(-c2ccccc2)[nH]n(-c2nc3ccccc3s2)c1=O,-9%,50µM*,18%,-5%,-12%,0%
CCn1c(SCC(=O)NCc2ccco2)nnc1-c1cccs1,3%,14µM*,1%,-16%,14µM*,3%
CC(C)(CS)C(=O)N1CCC[C@H]1C(=O)O,x,22µM*,-14%,-2%[21.4 µM],x,x
CCCn1c(SCC(=O)c2ccc(CC)cc2)n[nH]c1=O,0%,-7%,-26%,-7%,-7%,7%
Cc1cc(C)c[n+](CC(=O)c2ccc(-c3ccccc3)cc2)c1,19%,-29%,-20%,-1%,4%,5%
O=C(NCCc1ccccc1)/C(=C/c1ccco1)c1ccccc1,-10%,6.3µM*,-6%,-20%,u,2%
COc1cccc(C(=O)Nc2nnc(C(C)C)s2)c1,-13%,15%,2%,2%,-11%,-2%
Cc1nnc(NNS(=O)(=O)c2ccc(Cl)cc2)[nH]c1=O,2%,45µM*,-10%,-5%,25%,15%
O=C1CC(Sc2nnc(-c3ccccc3)o2)C(=O)N1c1ccccc1 (stereo not drawn),-1%,22µM*,-5%,0%,7.1µM*,20%
CC(=O)NC(c1ccco1)c1ccc2cccnc2c1O (stereo not drawn),-10%,10%,-8%,-2%,-11%,23%
CS/C(=C\[N+](=O)[O-])Nc1ccccc1,12%[57.1 µM],-6%,-5%,x,1.3µM*,11%
Cc1cccc(NC(=O)c2sc3nc(-c4ccc(F)cc4)cn3c2C)n1,34%,50µM*,-13%,-10%,28%,0%
Cc1ccc(OCCN2C(=O)C(=O)c3cc(C)ccc32)cc1,0%,7%,u,-2%,21%,-7%
C/C(=N\Nc1nc(-c2ccccc2)cs1)c1cccs1,-7%,56µM*,-15%,-14%,-13%,2%
O=S(=O)(c1cccc(Cl)c1)N1CCC(c2nc3ccccc3[nH]2)CC1,-27%[57.1 µM],16%,-4%,-8%,-13%[57.1 µM],-16%
Cc1[nH]c2ccccc2c1/C=N/Nc1nncn1N,-13%,8.9µM*,-8%,-2%,-27%,u
Cc1ccc(SCC(=O)Nc2ccc(S(=O)(=O)Nc3ncccn3)cc2)cc1,-1%,-15%,-4%,-1%,32%,-13%
COc1cccc(Cn2c(=O)c(CCc3ccccc3)nc3cnc(N4CCOCC4)nc32)c1,x,23%,-4%,-2%,x,x
O=C(CSc1nnc(-c2ccccn2)n1Cc1ccco1)c1ccc(Cl)cc1,-3%,-26%,-5%,-11%,u,-1%
O=c1c(Br)ccc(Br)cc1Br,13%[11.4 µM],x,10µM*,x,0.2µM*,32%
C[C@@]12CCC=C[C@H]1[C@H](c1ccccc1Br)N(Cc1ccccc1)C2=O,3%,-16%,50µM*!,-10%,-30%,-8%
S=c1nc[nH]c2nc[nH]c12,-8%,40µM*!,-20%,u,u,-15%
COc1ccccc1NC(CC(=O)c1ccccc1)C(=O)OCC(=O)c1ccc(C)cc1 (stereo not drawn),-6%,0%,3%,1%,-18%,19%

# Bioassay records as filed in PubChem BioAssay.
